# HTT-AS promoter: activates huntingtin-antisense promoter activity | Potency, µM (titrated, usually from 57.5 µM), actives largely listed as activators | HEK293 HTT-AS promoter firefly luciferase reporter, 24 h; response scale: percent change from vehicle, -100% = no light | AID 1508624 | 48,000 tested, 0.24% active; further: nearly all actives have a fitted effect of over 55% in size
#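 Firefly luciferase signal from promoter-reporter HEK293 cells was scaled between vehicle (0%) and zero RLU (-100%). Compounds were tested at final concentrations of up to 57.5 uM over 24 h at 37 degrees C. PTC124 at 50 uM final served as control inhibitor.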
# GPR32 ag: agonists of human resolvin D1 receptor DRV1 (GPR32); 48,000 tested, 2.5% active; CHO-K1 GPR32 beta-arrestin PathHunter luminescence, 90 min; zero percent set by DMSO-only wells; O75388; activation, % at 76.9 µM;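 active means activation of at least 60% and not above a set upper limit, about 1 call in 100 departs from these limits; inconclusive means activation of 40% to 60%, or above that upper limit; inactive means activation under 40%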
# Target sequence (O75388 whole entry, looked up): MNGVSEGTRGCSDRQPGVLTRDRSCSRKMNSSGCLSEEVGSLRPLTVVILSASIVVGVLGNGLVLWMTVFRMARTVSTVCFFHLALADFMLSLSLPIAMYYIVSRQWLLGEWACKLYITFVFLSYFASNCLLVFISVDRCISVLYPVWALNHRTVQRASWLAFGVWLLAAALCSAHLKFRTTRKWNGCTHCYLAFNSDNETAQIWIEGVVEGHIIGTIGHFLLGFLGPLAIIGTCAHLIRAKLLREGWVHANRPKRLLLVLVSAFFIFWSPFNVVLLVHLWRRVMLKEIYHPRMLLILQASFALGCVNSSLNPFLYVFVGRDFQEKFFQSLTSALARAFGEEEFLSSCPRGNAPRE
#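 Using DMSO wells as EC0, agonist-induced signal was taken as chemiluminescence from beta-Gal reconstituted upon beta-arrestin recruitment to GPR32 in CHO-K1 cells after 90 min compound treatment.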
# HTT prom inh: inhibits huntingtin promoter activity. 48,000 tested, 0.93% active. Potency, µM (series often up to 57.5 µM), hits mostly inhibitors. HEK293 HTT promoter firefly luciferase reporter, 24 h; further: nearly all actives have a fitted effect of over 50% in size
#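 HEK293 luciferase promoter-reporter cells (2,500/well) plated 24 h, then compounds added at up to 57.5 uM final for 24 h at 37 °C. Firefly luminescence by Dual-Glo, normalized to vehicle (0%) and zero RLU (-100%).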
# Numbers stand for hits; 0 = inactive; ? = inconclusive; - = no result shown; [ ] = remark or other dose. A selection: hits, their analogues and other compounds. The true share with any hit is near 3.7%. Unless noted, the call rests on the fitted dose curve; in most records, active means well fitted curve in the direction sought with a large enough effect; inconclusive means small, poorly fitted or top-dose-only effect, or another doubt; inactive means no such curve, though single readings can be large; an effect the other way counts as inactive or inconclusive.
SMILES,HTT-AS promoter,GPR32 ag,HTT prom inh
Cc1cccc(C)c1NC(=O)C1CCN(S(=O)(=O)c2cccc3nsnc23)CC1,0,0,0
CCOC(=O)[C@@H](N)CCC(=O)N[C@@H](CSCc1ccccc1)C(=O)N[C@@H](C(=O)OCC)c1ccccc1,0,-,0
Cc1ccc(NS(=O)(=O)c2ccc3nc(-c4ccccc4)[nH]c3c2)c(Cl)c1,0,104,?
COc1ccc(N2CCN(C(=O)c3c(C)nn(-c4ccc(F)cc4)c3-n3cccc3)CC2)cc1,0,0,0
CCOC(=O)[C@H]1O[C@H]1C(=O)N[C@@H](CC(C)C)C(=O)NCCC(C)C,0,-,0
O=C(CC1(O)C(=O)N(CCc2ccccc2)c2ccc(Br)cc21)c1ccccc1 (configuration not stated),0,60,?
Cc1cccc(NC(=O)c2oc3c(c2C)-c2[nH]ncc2CC3)c1C,?,0,0
COc1ccc(-n2c(SCC(=O)N3CCc4ccccc43)nc3c([nH]c4ccccc43)c2=O)cc1,0,110,0
C=Cc1ccc(Cn2c(C(=O)O)c(CNCc3cccs3)c3ccc(C)cc32)cc1,0,96.3,0
O=C(Nc1cc(Cl)cc(Cl)c1)c1ccc(F)c(S(=O)(=O)NC2CCCCC2)c1,0,69,?
Cc1ccc(NS(=O)(=O)c2ccc3nc(-c4ccccc4)[nH]c3c2)c(Br)c1,0,?,?
Cc1cc(C)cc(NS(=O)(=O)c2ccc3[nH]cc(C(=O)NCc4ccccc4Cl)c(=O)c3c2)c1,0,0,?
Cc1ccc2c(CNCc3cccs3)c(C(=O)O)n(Cc3ccc(F)cc3)c2c1,0,91.9,?
Fc1ccc(C(c2ccc(F)cc2)N2CCNCC2)cc1,0,0,0
O=S(=O)(NCCc1csc(-c2ccc(F)cc2)n1)c1ccc(Cl)cc1,0,64,?
CNC(=O)c1cc(Oc2ccc(NC(=O)Nc3ccc(Cl)c(C(F)(F)F)c3)cc2)ccn1,0,92,?
Cc1ccc(NC(=O)C2CCN(S(=O)(=O)c3cccc4nsnc34)CC2)cc1F,0,93.3,0
CSc1ccc(CCNC(=O)c2cc3n(n2)CCCN(Cc2ccc(C)cc2)C3=O)cc1,0,0,?
COc1ccc(C(=O)Nc2ccc(-c3nc4cc(C)ccc4o3)c(O)c2)cc1,0,0,0
CCOC(=O)c1cnc2ccc(OC)cc2c1NCCc1ccccc1,0,0,32µM
CNC(=O)c1ccccc1Sc1ccc2c(/C=C/c3ccccn3)n[nH]c2c1,0,?,?
COC(=O)c1ccc(NC(C)=O)cc1OC,0,0,0
COc1ccc(-c2nnc(SCC(=O)N3CCC(C)CC3)o2)cc1,0,78,0
COc1ccc(N2CCN(C(=O)CCc3c(C)nc4cc(-c5ccc(Cl)cc5)nn4c3C)CC2)cc1,0,0,0.32µM
Cc1cc(C)cc(NS(=O)(=O)c2ccc3[nH]cc(C(=O)NCc4ccco4)c(=O)c3c2)c1,0,98.7,?
SMILES,HTT-AS promoter,GPR32 ag,HTT prom inh
COc1ccc(N2CCN(C(=O)c3ccc4nc(N5CCC(C)CC5)sc4c3)CC2)cc1,0,0,2.24µM
CCc1ccc(CNC(=O)CN(c2ccc(C)cc2)S(=O)(=O)N(C)C)cc1,0,87,0
N#CC1(c2ccc(NC(=O)c3cccnc3NCc3ccncc3)cc2)CCCC1,0,-,0
CN(CCCNC(=O)c1cc2c(Cl)nc3ccccc3c2s1)Cc1ccccc1,0,0,0
Cc1ccc(C)c(NC(=O)c2ccc3c(c2)CCCN3S(C)(=O)=O)c1,7.94µM,0,0
CCOC(=O)C1=C(C)NC2=C(C(=O)CC(C)(C)C2)C1c1ccc(-c2ccccc2)cc1 (configuration not stated),0,-,?
Cc1ccc(CCNC(=O)CN(c2ccc(C)cc2)S(=O)(=O)N(C)C)cc1,0,0,0
O=C(Nc1ccc(Br)cc1)c1ccc(F)c(S(=O)(=O)NC2CCCCCC2)c1,0,0,?
CCN(CCCc1ccccc1)CCCc1ccccc1,0,0,0
CCS(=O)(=O)c1cccc(-c2cc(C(=O)NC3CCN(C)CC3)c(C)c3[nH]c4ncc(C)cc4c23)c1,0,-,?
CC(=O)N1CCCc2ccc(NC(=O)c3ccc(OC(C)C)cc3)cc21,0,0,?
Cc1nc(N)ncc1-c1nc(N2CCOCC2)c2sc(C(C)(C)O)cc2n1,0,-,?
Cc1cccc(N2CCN(C(=O)CCCCn3c(=O)[nH]c4ccsc4c3=O)CC2)c1C,0,62,?
CC(=O)OC1C(C)OC(Oc2c(-c3ccc(O)cc3)oc3cc(O)cc(O)c3c2=O)C(O)C1OC(C)=O (configuration not stated),0,-,0
Cc1cccc(/C=C/c2ccccc2)n1,-,0,-
CCOc1ccc(CNC(=O)CCn2cccn2)cc1OC,0,0,0
Cc1ccc(NC(=O)C(Cc2c[nH]c3ccccc23)NC(=O)OCC(C)C)cc1 (configuration not stated),0,0,?
COc1cc(C(=O)OC(COCCC(C)C)CN2CCOCC2)cc(OC)c1OC (configuration not stated),0,0,0
COc1cc(C)c(Sc2cnc(NC(=O)c3ccc(CNC(C)C(C)C)cc3)s2)cc1C(=O)N1CCN(C(C)=O)CC1 (configuration not stated),0,-,?
CCCc1ncc(C(=O)O)s1,0,0,0
Nc1nc2ccccc2n1Cc1ccc(F)cc1,0,0,0
CCN(CC)c1ccc(NC(=O)c2sc3ccccc3c2Cl)cc1,0,0,0
COc1ccc(-n2c(-c3ccco3)nc3c(cnn3-c3ccc(Cl)cc3)c2=O)cc1,0,0,35.5µM
COc1ccc(OC)c(CCNc2ncnc3onc(C)c23)c1,0,0,15.8µM
Cc1nn(C)c2c1c(C(F)(F)F)cc(=O)n2CC(=O)N1CCN(c2ccccc2F)CC1,0,0,0
Cc1nc(-c2ccc(C)c(S(=O)(=O)N3CCC(C(=O)Nc4ccc(Cl)cc4)CC3)c2)no1,0,0,?
COc1cccc(NS(=O)(=O)c2ccc3[nH]cc(C(=O)NCCc4ccccc4)c(=O)c3c2)c1,0,0,?
CCOc1ccc(S(=O)(=O)NCCc2sc(-c3ccc(C)cc3)nc2C)cc1,0,0,?

# Screening data as filed in PubChem BioAssay.
